According to PubChem BioAssay AID1159580 (chemical genetic matrix, 2015):
Several values for one entry are separate records, joined by “and”; a condition that tells them apart may be missing. Identical values can stand only once. Out of some 5,500 compounds screened, about 2,000 (36%) were called active. Inconclusive results (about 18%) are left out. Cut-off read from the data, not from the text of the source: active = normalized growth mostly below about 0.91 (no sharp cut-off); inconclusive = no clear call, values can overlap the other calls; inactive = mostly above about 0.92. This is one part of the list. More than one record can exist for a structure, and the calls need not agree.

Assay: chemical genetic growth profiling, strain panel (AID 1159580);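 note: tested at 20 µM; growth read once vehicle control cultures reached saturation at 30 °C; 1 = growth at the plate median or of vehicle wells; lower values mean less growth of the strain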
Settings: S. cerevisiae deletion strains, growth OD

Measured: normalized growth

CN1CCN(CCCN2c3ccccc3Sc3ccc(C(F)(F)F)cc32)CC1
0.0545 (active) and 0.948 (inactive): locus YHR030C, strain SLT2, stronger effect = lower value
active: locus YAL013W, strain DEP1, stronger effect = lower value 0.065 and 0.82 | locus YAL021C, strain ccr4, stronger effect = lower value 0.0696 | locus YAL026C, strain drs2, stronger effect = lower value 0.0611 | locus YAL030W, strain snc1, stronger effect = lower value 0.0651 | locus YBL061C, strain skt5, stronger effect = lower value 0.0653 | locus YBR009C, strain hhf1, stronger effect = lower value 0.0647 | locus YBR021W, strain FUR4, stronger effect = lower value 0.102 | locus YBR023C, strain chs3, stronger effect = lower value 0.0673 | locus YBR171W, strain sec66, stronger effect = lower value 0.0984 | locus YBR229C, strain ROT2, stronger effect = lower value 0.0712 | locus YBR231C, strain swc5, stronger effect = lower value 0.0679 | locus YBR279W, strain paf1, stronger effect = lower value 0.0731 | locus YCL011C, strain gbp2, stronger effect = lower value 0.0652 | locus YCL016C, strain dcc1, stronger effect = lower value 0.0786 | locus YCL029C, strain bik1, stronger effect = lower value 0.0752 | locus YCL061C, strain MRC1, stronger effect = lower value 0.0741 | locus YCL069W, strain vba3, stronger effect = lower value 0.0697 | locus YCR088W, strain abp1, stronger effect = lower value 0.0705 | locus YDL005C, strain med2, stronger effect = lower value 0.412 | locus YDL035C, strain GPR1, stronger effect = lower value 0.061 | locus YDL040C, strain nat1, stronger effect = lower value 0.0906 | locus YDL074C, strain BRE1, stronger effect = lower value 0.0975 | locus YDL101C, strain DUN1, stronger effect = lower value 0.0711 | locus YDL134C, strain PPH21, stronger effect = lower value 0.0567 | locus YDL192W, strain arf1, stronger effect = lower value 0.0649 | locus YDR001C, strain nth1, stronger effect = lower value 0.0725 | locus YDR069C, strain doa4, stronger effect = lower value 0.0695 | locus YDR101C, strain arx1, stronger effect = lower value 0.0878 | locus YDR137W, strain rgp1, stronger effect = lower value 0.261 | locus YDR150W, strain NUM1, stronger effect = lower value 0.0679 | locus YDR159W, strain sac3, stronger effect = lower value 0.0958 | locus YDR162C, strain NBP2, stronger effect = lower value 0.0537 | locus YDR195W, strain ref2 0.141 | locus YDR297W, strain sur2, stronger effect = lower value 0.0695 | locus YDR318W, strain mcm21, stronger effect = lower value 0.0756 | locus YDR334W, strain swr1, stronger effect = lower value 0.0668 | locus YDR335W, strain msn5, stronger effect = lower value 0.0678 | locus YDR363W, strain ESC2, stronger effect = lower value 0.87 | locus YDR388W, stronger effect = lower value 0.0596 | locus YDR392W, strain spt3, stronger effect = lower value 0.0857 | locus YDR502C, strain sam2, stronger effect = lower value 0.0724 | locus YEL003W, strain gim4, stronger effect = lower value 0.0619 | locus YEL037C, strain rad23, stronger effect = lower value 0.0674 | locus YEL061C, strain CIN8 (second series), stronger effect = lower value 0.0766 | locus YEL061C, strain CIN8, stronger effect = lower value 0.0589 | locus YER015W, strain faa2, stronger effect = lower value 0.0802 | locus YER016W, strain bim1, stronger effect = lower value 0.0723 | locus YER110C, stronger effect = lower value 0.293 | locus YER111C, strain swi4, stronger effect = lower value 0.36 | locus YER155C, strain BEM2, stronger effect = lower value 0.12 | locus YER167W, strain BCK2, stronger effect = lower value 0.0606 | locus YFR010W, strain ubp6, stronger effect = lower value 0.0817 | locus YGL086W, strain mad1, stronger effect = lower value 0.0657 | locus YGL167C, strain pmr1, stronger effect = lower value 0.0948 | locus YGL173C, strain kem1, stronger effect = lower value 0.216 | locus YGL227W, strain vid30, stronger effect = lower value 0.0831 | locus YGL240W, strain doc1, stronger effect = lower value 0.554 | locus YGL248W, strain PDE1, stronger effect = lower value 0.0581 | locus YGL253W, strain hxk2, stronger effect = lower value 0.0605 | locus YGR135W, strain pre9, stronger effect = lower value 0.0937 | locus YGR229C, strain SMI1, stronger effect = lower value 0.0673 and 0.0769 | locus YGR252W, strain gcn5, stronger effect = lower value 0.138 | locus YHR013C, strain ard1, stronger effect = lower value 0.169 | locus YHR027C, strain rpn1, stronger effect = lower value 0.0682 | locus YHR079C, strain IRE1 (second series), stronger effect = lower value 0.0763 | locus YHR094C, strain hxt1, stronger effect = lower value 0.0748 | locus YHR129C, strain ARP1, stronger effect = lower value 0.0646 | locus YHR142W, strain chs7, stronger effect = lower value 0.0848 | locus YHR200W, strain rpn10, stronger effect = lower value 0.0811 | locus YIL066C, strain RNR3, stronger effect = lower value 0.0614 | locus YIL073C, strain SPO22, stronger effect = lower value 0.113 | locus YIR030C, strain dcg1, stronger effect = lower value 0.0766 | locus YJL092W, strain hpr5, stronger effect = lower value 0.0707 | locus YJL095W, strain BCK1 (second series), stronger effect = lower value 0.0585 | locus YJL115W, strain asf1, stronger effect = lower value 0.0851 | locus YJL129C, strain trk1, stronger effect = lower value 0.0827 | locus YJL134W, strain LCB3, stronger effect = lower value 0.108 | locus YJL154C, strain vps35, stronger effect = lower value 0.0623 | locus YJL164C, strain tpk1, stronger effect = lower value 0.0715 | locus YJL166W, strain qcr8, stronger effect = lower value 0.0701 | locus YJL168C, strain set2, stronger effect = lower value 0.0656 | locus YJL187C, strain SWE1 (second series), stronger effect = lower value 0.0593 | locus YJL187C, strain SWE1, stronger effect = lower value 0.0715 | locus YJR043C, strain POL32, stronger effect = lower value 0.0718
0.0646 (active) and 0.977 (inactive): locus YJL095W, strain BCK1, stronger effect = lower value
0.0702 (active) and 0.956 (inactive): locus YGR078C, strain PAC10, stronger effect = lower value
inactive: locus YAL040C, strain CLN3, stronger effect = lower value 0.989 | locus YCL061C, strain MRC1 (second series), stronger effect = lower value 0.969 | locus YDL185W, strain tfp1, stronger effect = lower value 0.936 | locus YER002W, strain NOP16, stronger effect = lower value 1.07 | locus YER155C, strain BEM2 (second series), stronger effect = lower value 1.01 | locus YGL078C, strain dbp3, stronger effect = lower value 0.978 | locus YHR079C, strain IRE1, stronger effect = lower value 0.961 | locus YIL125W, strain kgd1, stronger effect = lower value 0.982 | locus YJR066W, strain TOR1, stronger effect = lower value 0.915
